The AC50 is the concentration at which the activity in the assay is half-maximal.

The values that follow come from PubChem BioAssay (EPA / NIEHS).

Assay [1] deals with human RAR-related Orphan Receptor gamma (RORg), RORC (gene 6097) (UniProt P51449). Description: ATG_RORg_TRANS: Attagene TRANS-FACTORIAL HepG2 Assay for human RAR-related Orphan Receptor gamma (RORg) (AID 2283011; active means hit-call score of the fitted dose curve at least 0.9, where 1 is the maximum). The method, boiled down: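 Readout: reporter transcript induction (RT-PCR, fluorescent primer extension, capillary electrophoresis) after 24 h compound exposure of transiently transfected HepG2 cells carrying a RORg-Gal4 chimera and GAL4-UAS reporters; DMSO served as baseline, with increasing signal fitted.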

Read-out in assay [2]: Tumor necrosis factor (Homo sapiens) (UniProt P01375)
The assay is described as follows: BSK_BT_xTNFa: BioMAP Diversity Plus: BT Assay for Tumor necrosis factor alpha (TNF-alpha) Biomarker Activity (AID 2284230). Conditions: primary human B cells with PBMC. The method, boiled down:
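B cells with PBMC in co-culture, dosed and sampled at 24 h; secreted TNF-alpha measured by Luminex xMAP bead assay. Activity fitted in the gain direction against DMSO as negative control and baseline.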

Read-out in assay [3]: Vascular cell adhesion molecule 1 (VCAM1), VCAM1 (gene 7412)
Description: BSK_MyoF_VCAM1: BioMAP Diversity Plus: MyoF Assay for Vascular cell adhesion molecule 1 (VCAM1) Biomarker Activity (AID 2284231). Particulars: primary human lung fibroblasts. The method in brief:
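Primary human lung fibroblasts were dosed with test chemical for 24 h, then cell-surface VCAM-1 was measured by ELISA. Activity was fitted in the positive direction against DMSO as negative control and baseline.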

Read-out in assay [4]: Collagen I, COL1A1 (gene 1277)
Description: BSK_MyoF_CollagenI: BioMAP Diversity Plus: MyoF Assay for Collagen I Biomarker Activity (AID 2284238). Conditions: primary human lung fibroblasts. The method, boiled down:
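Human lung fibroblasts were exposed to test chemical for 24 h, then Collagen I was quantified by ELISA. Activity was fitted in the increasing direction against DMSO as the negative control and baseline.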

Read-out in assay [5]: Interleukin 17F (IL17F), IL17F (gene 112744)
The assay is described as follows: BSK_BT_xIL17F: BioMAP Diversity Plus: BT Assay for Interleukin 17F (IL17F) Biomarker Activity (AID 2284243). Conditions: primary human B cells with PBMC. The method, boiled down: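 B cell/PBMC co-culture (human primary), 24 h compound exposure; sIL-17F by Luminex xMAP; gain-of-signal fit vs DMSO baseline.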

Read-out in assay [6]: Actin alpha 1 (ACTA1), ACTA1 (gene 58)
Description: BSK_MyoF_ACTA1: BioMAP Diversity Plus: MyoF Assay for Actin alpha 1 (ACTA1) Biomarker Activity (AID 2284244). Particulars: primary human lung fibroblasts. The method in brief: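 ELISA read-out of a-SMA in primary human lung fibroblast cultures, 24 h post-dosing. Activity scored in the positive direction versus DMSO baseline.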

Read-out in assay [7]: Basic fibroblast growth factor (bFGF), FGF2 (gene 2247)
The assay is described as follows: BSK_MyoF_bFGF: BioMAP Diversity Plus: MyoF Assay for Basic fibroblast growth factor (bFGF) Biomarker Activity (AID 2284246). Particulars: primary human lung fibroblasts. The method, boiled down:
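Primary human lung fibroblast culture, 24 h compound exposure; ELISA read-out of bFGF. Positive-direction fit vs DMSO baseline. Cytotoxicity: SRB stain (0.1% SRB, 10% TCA fixation, 560 nm) in parallel wells.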

Read-out in assay [8]: Interleukin-8 (IL8), CXCL8 (gene 3576)
The assay is described as follows: BSK_MyoF_IL8: BioMAP Diversity Plus: MyoF Assay for Interleukin-8 (IL8) Biomarker Activity (AID 2284261). Particulars: primary human lung fibroblasts. The method, boiled down:
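ELISA read-out of IL-8 from primary human lung fibroblasts, 24 h post-dose; positive-direction curve fitting relative to DMSO vehicle baseline.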

A short description of assay [9]: BSK_MyoF_SRB: Viability Assessment in the BioMAP Diversity Plus: MyoF Assay (AID 2284267).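 Further: total protein by SRB absorbance in parallel cultures as cytotoxicity measure; cells assessed 24 h after compound addition.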 Particulars: primary human lung fibroblasts. The method in brief: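 Lung fibroblast cultures, 24 h post-dose; fix 10% TCA, stain 0.1% SRB, read 560 nm. Signal = total protein as cytotoxicity measure; fitted relative to DMSO negative control.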
Assay [10] has as its target human Retinoic Acid Receptor beta (RARb), RARB (gene 5915) (UniProt P10826). The assay is described as follows: ATG_RARb_TRANS: Attagene TRANS-FACTORIAL HepG2 Assay for human Retinoic Acid Receptor beta (AID 2283004; active means hit-call score of the fitted dose curve at least 0.9, where 1 is the maximum). The method, boiled down:
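HepG2 cells transiently transfected with multiplexed GAL4-UAS reporter units expressing chimeric NR–Gal4 fusions; 24 h compound exposure. Reporter mRNA quantified by RT-PCR, 6-FAM labelling, HpaI digestion and capillary electrophoresis; gain-of-signal fitted against DMSO baseline.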

Assay [11] addresses Retinoic acid receptor alpha (Homo sapiens) (UniProt P10276). The assay is described as follows: ATG_RARa_TRANS: Attagene TRANS-FACTORIAL HepG2 Assay for human Retinoic Acid Receptor alpha (RARa) (AID 2283005; active means hit-call score of the fitted dose curve at least 0.9, where 1 is the maximum). The method in brief: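 HepG2 transiently transfected with multiplex GAL4-UAS reporter units including a human RARa–GAL4 chimera; 24 h compound exposure. Reporter mRNA quantified by RT-PCR, 6-FAM labeling and capillary electrophoresis; gain of signal versus DMSO.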

Assay [12] concerns the target human Retinoic Acid Receptor gamma (RARg), RARG (gene 5916) (UniProt P13631). The assay is described as follows: ATG_RARg_TRANS: Attagene TRANS-FACTORIAL HepG2 Assay for human Retinoic Acid Receptor gamma (RARg) (AID 2283009; active means hit-call score of the fitted dose curve at least 0.9, where 1 is the maximum). The method, boiled down:
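Readout: reporter transcript levels via RT-PCR, 6-FAM primer-extension labelling, HpaI digestion and capillary electrophoresis. Cells: HepG2 carrying transfected RARg-GAL4 chimera plus UAS reporter set. Dosing 24 h; DMSO negative control.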

Assay [13] is described as follows: CEETOX_H295R_MTT_cell_viability: Viability Assessment in the CeeTox HT-H295R MTT Assay (AID 2283718). The method in brief: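 Human H295R adrenal cells, prestimulated 48 h with 10 uM forskolin, were exposed 48 h to chemicals in 0.1% DMSO. Viability was measured in the same wells by MTT (0.5 mg/ml, 4 h, 37 C), absorbance 570/650 nm, as percent of controls.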
The subject of assay [14] is Thyroperoxidase (TPO), gene 54314. The assay is described as follows: CCTE_Simmons_AUR_rTPO: CCTE's Amplex UltraRed Assay for Thyroperoxidase (TPO) Inhibition, Simmons Lab (AID 2283662; active means hit-call score of the fitted dose curve at least 0.9, where 1 is the maximum;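 further: potency for loss of signal meaning inhibition of peroxidase activity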). The method in brief:
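Rat thyroid microsomes (5 ug protein) with 25 uM Amplex UltraRed and 300 uM H2O2 in 200 mM phosphate buffer, 30 min at 37C in dark; fluorescence 544/590 nm. Eight concentrations, 5 nM–87.5 uM final, 0.5% DMSO, triplicate biological replicates.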

Assay [15] in a line: CCTE_Simmons_CellTiterGLO_HEK293T: Viability Assessment in CCTE's Assays for Thyroperoxidase (TPO) Inhibition, Simmons Lab (AID 2283665; active means hit-call score of the fitted dose curve at least 0.9, where 1 is the maximum). The method in brief:
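Luminescent ATP readout (CellTiter-Glo, 20 min at room temperature) after 24 hr exposure of HEK293T cells to 5 nM–87.5 uM final compound; signal loss relative to DMSO vehicle indicated cytotoxicity; dichlone titrated as positive control.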

Assay [16] has as its target Luciferin 4-monooxygenase (Photinus pyralis) (UniProt P08659). Description: CCTE_Simmons_QuantiLum_inhib_2: CCTE's Firefly Luciferase Inhibition Assay, Simmons Lab (AID 2283767; active means hit-call score of the fitted dose curve at least 0.9, where 1 is the maximum). The method, boiled down: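 Cell-free QuantiLum luciferase, 5 ng/well; compounds 5 nM–87.5 uM final, 8 conc, 0.5% DMSO; 30 min, 37C, dark. Detection reagent (150 uM D-luciferin, 147 uM dATP, CoA, DTT, pH 7.8 final) injected per well, kinetic luminescence. Triplicate biological replicates.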

A short description of assay [17]: CCTE_Deisenroth_AIME_384WELL_CTox_Inactive: Cytotoxicity Assessment (CTOX) in CCTE's 384-well Estrogen Receptor Transactivation Assay without AIME metabolic competence (metabolism negative), Deisenroth Lab (AID 2284039; active means hit-call score of the fitted dose curve at least 0.9, where 1 is the maximum;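 further: cell viability via live-cell protease substrate cleaved to fluorescent probe; cells exposed 24 h to medium preincubated 2 h with alginate-water beads without S9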). The method in brief: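 VM7Luc4E2 cells, metabolism-negative arm: test chemicals (0.002–200 uM, 10 points) pre-incubated 2 h with alginate-water microspheres, then medium transferred to cells for 24 h. Viability read as protease-substrate cleavage to fluorescent probe; loss-of-signal, bidirectional fitting.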

Assay [18] can be described thus: CCTE_Harrill_HTTr_CellCount_MCF7: CCTE's Cell Proliferation Assessment for the High-Throughput Transcriptomics (HTTr) Platform, Harrill Lab (AID 2284012; active means hit-call score of the fitted dose curve at least 0.9, where 1 is the maximum;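 further: count of Hoechst-stained nuclei per well by high-content imaging in MCF-7 cells; cells exposed to compound for six hours; intended direction is loss of nuclei count meaning fewer cells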). The method, boiled down: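 Readout: Hoechst nuclear count by high-content imaging. MCF-7, 8-point dilution series, 6 h exposure. Bidirectional fit vs DMSO baseline.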
Assay [19] has as its target rat Thyrotropin Releasing Hormone Receptor (TRH), Trhr (gene 25570) (UniProt Q01717). Description: NVS_GPCR_rTRH: NovaScreen (NVS) G Protein-Coupled Receptor Assay for rat Thyrotropin Releasing Hormone Receptor (TRH) (AID 2283329; active means hit-call score of the fitted dose curve at least 0.9, where 1 is the maximum;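 further: hit means lower bound tracer signal versus DMSO baseline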). The method in brief: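 Rat forebrain membranes; radioligand displacement at TRH receptor by filter-based scintillation counting, read 4 h after dosing. Duplicate single-point screen at 25 uM, actives rerun in concentration series; loss of signal relative to DMSO.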

Each structure is given as a SMILES string. Results filed as inconclusive are left out. Activity calls are given as the source filed them. How the source made its calls, unless noted: active means hit-call score of the fitted dose curve at least 0.9, where 1 is the maximum; inactive means score below 0.9.

Chain of human RAR-related Orphan Receptor gamma (RORg), RORC (gene 6097) (P51449 whole entry, looked up, the tested form may be a part): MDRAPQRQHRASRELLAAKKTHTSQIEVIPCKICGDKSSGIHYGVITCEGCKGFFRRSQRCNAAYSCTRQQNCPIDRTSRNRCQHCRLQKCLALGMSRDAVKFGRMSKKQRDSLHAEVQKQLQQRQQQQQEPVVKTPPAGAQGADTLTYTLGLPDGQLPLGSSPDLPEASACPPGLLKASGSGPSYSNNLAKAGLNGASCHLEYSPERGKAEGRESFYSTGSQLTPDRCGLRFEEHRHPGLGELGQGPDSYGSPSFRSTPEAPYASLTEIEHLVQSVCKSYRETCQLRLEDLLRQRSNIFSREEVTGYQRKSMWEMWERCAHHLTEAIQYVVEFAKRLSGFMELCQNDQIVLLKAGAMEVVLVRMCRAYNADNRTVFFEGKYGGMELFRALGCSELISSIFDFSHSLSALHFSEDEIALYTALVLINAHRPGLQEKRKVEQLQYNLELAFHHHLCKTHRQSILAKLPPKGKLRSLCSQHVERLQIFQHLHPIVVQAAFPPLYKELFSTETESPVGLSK
Chain of Tumor necrosis factor (Homo sapiens) (P01375 whole entry, looked up): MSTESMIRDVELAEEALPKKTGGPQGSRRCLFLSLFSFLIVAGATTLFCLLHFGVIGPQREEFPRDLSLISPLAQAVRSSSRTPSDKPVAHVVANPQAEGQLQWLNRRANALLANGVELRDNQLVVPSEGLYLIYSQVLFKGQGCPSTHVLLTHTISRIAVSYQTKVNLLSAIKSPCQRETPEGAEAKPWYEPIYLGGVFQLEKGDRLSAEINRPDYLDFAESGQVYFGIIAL
Chain of human Retinoic Acid Receptor beta (RARb), RARB (gene 5915) (P10826 whole entry, looked up, the tested form may be a part): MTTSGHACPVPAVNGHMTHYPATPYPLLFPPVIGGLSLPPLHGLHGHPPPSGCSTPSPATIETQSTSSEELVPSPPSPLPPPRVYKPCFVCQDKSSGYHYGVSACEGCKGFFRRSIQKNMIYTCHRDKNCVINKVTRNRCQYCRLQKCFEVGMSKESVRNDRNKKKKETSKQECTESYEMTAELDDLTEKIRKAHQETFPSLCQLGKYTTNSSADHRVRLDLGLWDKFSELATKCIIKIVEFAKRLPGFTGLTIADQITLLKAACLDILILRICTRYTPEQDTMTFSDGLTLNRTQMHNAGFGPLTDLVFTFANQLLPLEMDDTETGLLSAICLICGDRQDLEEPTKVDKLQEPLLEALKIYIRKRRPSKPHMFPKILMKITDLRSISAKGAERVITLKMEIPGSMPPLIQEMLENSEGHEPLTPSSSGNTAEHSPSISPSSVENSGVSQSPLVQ
Chain of human Retinoic Acid Receptor gamma (RARg), RARG (gene 5916) (P13631 whole entry, looked up, the tested form may be a part): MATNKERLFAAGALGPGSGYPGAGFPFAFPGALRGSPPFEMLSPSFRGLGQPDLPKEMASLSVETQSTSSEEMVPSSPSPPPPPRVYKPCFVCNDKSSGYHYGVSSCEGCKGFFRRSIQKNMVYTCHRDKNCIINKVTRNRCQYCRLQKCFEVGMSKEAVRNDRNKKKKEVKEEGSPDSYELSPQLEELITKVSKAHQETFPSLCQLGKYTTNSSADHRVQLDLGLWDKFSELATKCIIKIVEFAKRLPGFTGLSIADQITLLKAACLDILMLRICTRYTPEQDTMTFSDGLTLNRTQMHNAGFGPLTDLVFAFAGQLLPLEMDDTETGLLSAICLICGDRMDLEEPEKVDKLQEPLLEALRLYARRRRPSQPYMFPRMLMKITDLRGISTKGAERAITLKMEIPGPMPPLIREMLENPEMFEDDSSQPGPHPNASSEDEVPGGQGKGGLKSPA
Chain of Retinoic acid receptor alpha (Homo sapiens) (P10276 whole entry, looked up, the tested form may be a part): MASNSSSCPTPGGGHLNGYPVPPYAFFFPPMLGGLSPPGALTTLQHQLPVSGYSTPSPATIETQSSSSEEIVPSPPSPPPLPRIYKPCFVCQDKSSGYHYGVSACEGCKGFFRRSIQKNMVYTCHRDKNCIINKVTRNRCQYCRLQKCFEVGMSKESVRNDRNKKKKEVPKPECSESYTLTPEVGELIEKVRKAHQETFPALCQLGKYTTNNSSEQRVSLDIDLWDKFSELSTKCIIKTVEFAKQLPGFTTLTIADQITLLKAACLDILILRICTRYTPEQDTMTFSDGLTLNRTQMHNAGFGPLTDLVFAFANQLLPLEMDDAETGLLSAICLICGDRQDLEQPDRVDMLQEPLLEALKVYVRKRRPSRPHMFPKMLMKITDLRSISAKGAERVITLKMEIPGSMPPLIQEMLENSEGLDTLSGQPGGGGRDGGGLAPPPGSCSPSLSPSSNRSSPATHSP
Chain of Luciferin 4-monooxygenase (Photinus pyralis) (P08659 whole entry, looked up): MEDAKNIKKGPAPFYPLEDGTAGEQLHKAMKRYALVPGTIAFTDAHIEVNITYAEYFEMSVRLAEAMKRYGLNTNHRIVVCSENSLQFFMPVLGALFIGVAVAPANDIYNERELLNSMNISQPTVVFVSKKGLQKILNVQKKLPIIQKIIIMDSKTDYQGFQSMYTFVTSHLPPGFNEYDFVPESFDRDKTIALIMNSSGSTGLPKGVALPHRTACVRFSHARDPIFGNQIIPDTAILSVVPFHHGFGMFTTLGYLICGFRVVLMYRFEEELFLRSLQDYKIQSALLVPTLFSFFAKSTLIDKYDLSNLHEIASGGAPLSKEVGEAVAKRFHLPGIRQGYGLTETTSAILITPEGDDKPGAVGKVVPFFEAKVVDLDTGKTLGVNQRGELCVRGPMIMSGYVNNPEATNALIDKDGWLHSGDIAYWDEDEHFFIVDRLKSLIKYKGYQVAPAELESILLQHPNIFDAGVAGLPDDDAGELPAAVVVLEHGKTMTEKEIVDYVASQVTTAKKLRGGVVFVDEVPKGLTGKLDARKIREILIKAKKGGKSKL
Chain of rat Thyrotropin Releasing Hormone Receptor (TRH), Trhr (gene 25570) (Q01717 whole entry, looked up): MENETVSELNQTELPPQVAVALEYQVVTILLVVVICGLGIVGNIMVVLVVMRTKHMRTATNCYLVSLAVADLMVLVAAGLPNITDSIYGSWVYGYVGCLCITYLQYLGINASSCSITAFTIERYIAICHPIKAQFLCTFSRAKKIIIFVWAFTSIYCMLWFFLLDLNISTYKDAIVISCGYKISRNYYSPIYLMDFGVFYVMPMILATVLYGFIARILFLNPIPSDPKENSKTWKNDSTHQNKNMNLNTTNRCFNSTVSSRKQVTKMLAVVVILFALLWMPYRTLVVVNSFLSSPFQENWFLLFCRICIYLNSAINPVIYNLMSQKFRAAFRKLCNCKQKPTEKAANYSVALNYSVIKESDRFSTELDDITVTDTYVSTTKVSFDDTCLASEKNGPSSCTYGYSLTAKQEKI

For the molecule `[CH3][Sn]([CH3])([Cl])[Cl]`, the molecule was classed as inactive in assay [1].

On to `CCCOC(=O)c1ccccc1C(=O)OCCC`, for which the result in assay [2], in assay [3], in [4], in assay [5], in assay [6] and in assay [7] was inactive. The result in [8] and in [9] was inactive.

In the case of `C=C(Cl)Cl`, the call in assay [10], in [11], in [12] and in [1] was inactive.

As to `CCC1CCC(=O)O1` (centres undefined), the outcome in assay [10] and in assay [11] was inactive.

With `CC(C)[C@@H](C(=O)O[C@@H](C#N)c1cccc(Oc2ccccc2)c1)c1ccc(Cl)cc1`, the outcome in [13] was inactive.

With `CCC(C)c1cc([N+](=O)[O-])cc([N+](=O)[O-])c1OC(=O)C=C(C)C` (centres undefined), the AC50 was 30.8 µM (active) in [2]; 3.66 µM (active) in assay [3]; 4.1 µM (active) in [4]; 29.3 µM (active) in assay [5]; 5.45 µM (active) in assay [6]; 32.6 µM (active) in assay [7]. For the same molecule, the values for the AC50 in [8] and in [9] were 36.9 µM (active) and 20.8 µM (active), respectively.

`O=C(O)CCl`: the AC50 in assay [14] was 18.1 µM (active). In addition, the outcome in assay [15], in assay [16] and in assay [17] was inactive.

For `CC1CCC(=O)O1` (centres undefined), in assay [1], the outcome was inactive.

Turning to `Cl/C=C\CCl`, the call in assay [18] was inactive.

On to `CCC(Br)(CC)C(=O)NC(N)=O`, for which the molecule was classed as inactive in [10].

In the case of `O=P1(NCCCl)OCCCN1CCCl` (centres undefined), the call in assay [11], in assay [2], in [3], in assay [4], in [5] and in assay [6] was inactive. The result in [7], in assay [8] and in assay [9] was inactive.

Regarding `Cc1ccc(C)c2ccccc12`, the call in [17] was inactive.

Regarding `CCOP(=O)(OCC)Oc1ccc([N+](=O)[O-])cc1`, the outcome in [13] was inactive.

Regarding `O=C1Nc2ccc(Cl)cc2C(c2ccccc2)=NC1O` (centres undefined), the call in assay [18] was inactive.

In the case of `CCOP(O)OCC`, the molecule was classed as inactive in assay [17].

For the molecule `CC(=O)c1cc2c(cc1C)C(C)(C)C(C)CC2(C)C` (centres undefined), the molecule was classed as inactive in assay [19], in assay [13] and in assay [18].

Regarding `CC(C)(C)C(=O)CCl`, the molecule was called inactive in assay [18], in assay [2], in assay [4], in [5], in assay [6] and in assay [7]. For the same molecule, the outcome in [8] and in assay [9] was inactive. For the same molecule, in [3], the AC50 is 20 µM (active).

For the molecule `c1ccc(Nc2ccc3ccccc3c2)cc1`, the molecule was called inactive in [13] and in [8]. Further, the AC50 was 20 µM (active) in [2]; 31.2 µM (active) in [3]; 31 µM (active) in assay [4]; 30.8 µM (active) in [5]; 29 µM (active) in assay [6]; 31 µM (active) in assay [7]. For the same molecule, the AC50 in assay [9] was 35.5 µM (active).

In the case of `N#CCNCC#N`, in assay [1], the call was inactive.

For `O=C(NC(=O)c1c(F)cccc1F)Nc1ccc(Oc2ccc(C(F)(F)F)cc2Cl)cc1F`, the result in [10], in [11], in assay [12] and in assay [13] was inactive.

Take `CCOP(=O)(OCC)OCC`: the molecule was called inactive in [10], in assay [11], in [12] and in assay [1].
